This passage reports growth yield results from the supplement of paper PMC8007513.

Where a name gives a salt, the structure may show the parent alone. ± gives the standard error. Hit rate of the full screen: of about 1,300 compounds, about 130 (10%) showed an effect of 50% or more. For the sample, strong results were picked, then their nearest neighbours and some compounds at random.

For the test, the system named is Trichoderma virens ATCC 9645. Put plainly: growth yield (OD600) with compound + IPBC relative to untreated control; higher = less growth inhibition. As to conditions: compound concentration: 100 uM, IPBC concentration: 200 ng/ml. An outline of the steps: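 For each 96-well plate, 100 μl aliquots were prepared with Trichoderma virens ATCC 9645 spores suspended at 15,000 spores ml^−1 in potato dextrose broth. The spores had been harvested from potato dextrose agar plates after 7 days. Library compounds were present at 100 μM final, some wells also receiving a biocide at 200 ng ml^−1, and plates were grown at 30 °C with OD600 read on a BioTek EL800 at 40 h and 72 h. Reported growth, relative to the control lacking both agents, is the mean of duplicate screens.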

On to `c1ccc2[nH]c(-c3cscn3)nc2c1` [Tiabendazole] + CCCCNC(=O)OCC#CI [3-iodo-2-propynyl butylcarbamate (IPBC)], for which the growth yield runs as follows: (40 h) 4.7652 ± 1.4e-15%; (72 h) 3.3561 ± 1.3e-15%.

On to `CC(CN(C)C)CN1c2ccccc2Sc2ccccc21` (stereo unspecified) [Trimeprazine tartrate] + CCCCNC(=O)OCC#CI [3-iodo-2-propynyl butylcarbamate (IPBC)], for which the growth yield was determined as 71.5 ± 3.8% (40 h) and 92 ± 3.9% (72 h).

Take `CN(C)CCCN1c2ccccc2CCc2ccc(Cl)cc21` [Clomipramine hydrochloride] + CCCCNC(=O)OCC#CI [3-iodo-2-propynyl butylcarbamate (IPBC)]: the growth yield came to 59.6 ± 1.4% (40 h) and 93.2 ± 2% (72 h).

Take `CN1CCCCC1CCN1c2ccccc2Sc2ccc([S+](C)[O-])cc21` (stereo unspecified) [Mesoridazine besylate] + CCCCNC(=O)OCC#CI [3-iodo-2-propynyl butylcarbamate (IPBC)]: the growth yield is 72.6 ± 2.4% (40 h) and 89.25 ± 0.52% (72 h).

As for `CSc1ccc2c(c1)N(CCC1CCCCN1C)c1ccccc1S2` (stereo unspecified) [Thioridazine hydrochloride] + CCCCNC(=O)OCC#CI [3-iodo-2-propynyl butylcarbamate (IPBC)], the growth yield runs as follows: (40 h) 3.81 ± 0.64%; (72 h) 2.94 ± 0.21%.

As for `CN1CCC[C@@H]1CCO[C@](C)(c1ccccc1)c1ccc(Cl)cc1` [Clemastine fumarate] + CCCCNC(=O)OCC#CI [3-iodo-2-propynyl butylcarbamate (IPBC)], the growth yield turned out to be 53.2 ± 1.8% (40 h) and 92.4 ± 0.94% (72 h).

Regarding `CN1CCN(CCCN2c3ccccc3Sc3ccc(S(=O)(=O)N(C)C)cc32)CC1` [Thioproperazine dimesylate] + CCCCNC(=O)OCC#CI [3-iodo-2-propynyl butylcarbamate (IPBC)], the growth yield by setting is: (40 h) 37.8 ± 0.95%; (72 h) 97.1 ± 5%.

On to `O=c1n(CCCN2CCN(c3cccc(Cl)c3)CC2)nc2ccccn12` [Trazodone hydrochloride] + CCCCNC(=O)OCC#CI [3-iodo-2-propynyl butylcarbamate (IPBC)], for which the growth yield reads like this: (40 h) 51 ± 1.1%; (72 h) 86.1 ± 0.94%.

With `CN(C)CCCN1c2ccccc2Sc2ccc(Cl)cc21` [Chlorpromazine hydrochloride] + CCCCNC(=O)OCC#CI [3-iodo-2-propynyl butylcarbamate (IPBC)], the growth yield worked out at 52.4 ± 4.1% (40 h) and 87.2 ± 2.2% (72 h).

On to `OCCN1CCN(CCCN2c3ccccc3Sc3ccc(Cl)cc32)CC1` [Perphenazine] + CCCCNC(=O)OCC#CI [3-iodo-2-propynyl butylcarbamate (IPBC)], for which the growth yield runs as follows: (40 h) 4.29 ± 0.48%; (72 h) 2.94 ± 0.42%.

Turning to `COc1ccc2c(c1)N(C[C@H](C)CN(C)C)c1ccccc1S2` [Methotrimeprazine maleat salt] + CCCCNC(=O)OCC#CI [3-iodo-2-propynyl butylcarbamate (IPBC)], the growth yield reads like this: (40 h) 76.4 ± 1.4%; (72 h) 92.61 ± 0.32%.

Turning to `CN1CCN(CCCN2c3ccccc3Sc3ccc(Cl)cc32)CC1` [Prochlorperazine dimaleate] + CCCCNC(=O)OCC#CI [3-iodo-2-propynyl butylcarbamate (IPBC)], the growth yield stood at 3.18% (40 h) and 2.73 ± 0.21% (72 h).

Turning to `OCCN1CCN(CCCN2c3ccccc3C=Cc3ccccc32)CC1` [Opipramol dihydrochloride] + CCCCNC(=O)OCC#CI [3-iodo-2-propynyl butylcarbamate (IPBC)], the growth yield (40 h) is 69.57 ± 0.64% and the growth yield (72 h) came to 92.4 ± 3%.

On to `CCCCC[C@H](O)/C=C/[C@H]1[C@H](O)CC(=O)[C@@H]1CCCCCCC(=O)O` [Alprostadil] + CCCCNC(=O)OCC#CI [3-iodo-2-propynyl butylcarbamate (IPBC)], for which the growth yield (40 h) amounted to 108 ± 3.3% and the growth yield (72 h) worked out at 107 ± 2.8%.

Consider `Cc1ncc([N+](=O)[O-])n1CC(C)O` (stereo unspecified) [Secnidazole] + CCCCNC(=O)OCC#CI [3-iodo-2-propynyl butylcarbamate (IPBC)], for which the growth yield reads like this: (40 h) 95.9 ± 13%; (72 h) 94.5 ± 9.8%.

For the molecule `N=C(N)NC(=O)Cc1c(Cl)cccc1Cl` [Guanfacine hydrochloride] + CCCCNC(=O)OCC#CI [3-iodo-2-propynyl butylcarbamate (IPBC)], the growth yield is, setting by setting: (40 h) 79.9 ± 4.3%; (72 h) 90.7 ± 3.7%.

`O=C1[C@H]2CCCC[C@H]2C(=O)N1CCCCN1CCN(c2nsc3ccccc23)CC1` [Perospirone] + CCCCNC(=O)OCC#CI [3-iodo-2-propynyl butylcarbamate (IPBC)]: the growth yield reads like this: (40 h) 79.4 ± 0.95%; (72 h) 88.41 ± 0.32%.

`C[C@@H]1C[C@H]2[C@@H]3C[C@H](F)C4=CC(=O)C=C[C@]4(C)[C@@]3(F)[C@@H](O)C[C@]2(C)[C@@]1(O)C(=O)COC(=O)C(C)(C)C` [Flumethasone pivalate] + CCCCNC(=O)OCC#CI [3-iodo-2-propynyl butylcarbamate (IPBC)]: the growth yield came out at 90.9 ± 2.5% (40 h) and 90.3 ± 2% (72 h).

For `CN(CCCN1c2ccccc2CCc2ccccc21)CC(=O)c1ccc(Cl)cc1` [Lofepramine] + CCCCNC(=O)OCC#CI [3-iodo-2-propynyl butylcarbamate (IPBC)], the growth yield was determined as 78.31 ± 0.48% (40 h) and 91.7 ± 1.3% (72 h).

On to `CCN[C@H]1CN(CCCOC)S(=O)(=O)c2sc(S(N)(=O)=O)cc21` [Brinzolamide] + CCCCNC(=O)OCC#CI [3-iodo-2-propynyl butylcarbamate (IPBC)], for which the growth yield turned out to be 76.1 ± 0.79% (40 h) and 86.31 ± 0.32% (72 h).

In the case of `CC(N/C(=N\C#N)Nc1ccncc1)C(C)(C)C` (stereo unspecified) [Pinacidil] + CCCCNC(=O)OCC#CI [3-iodo-2-propynyl butylcarbamate (IPBC)], the growth yield reads like this: (40 h) 97.7 ± 5.9%; (72 h) 102 ± 2.9%.

`CCCCc1cc2ccccc2c(OCCN(C)C)n1` [Dimethisoquin hydrochloride] + CCCCNC(=O)OCC#CI [3-iodo-2-propynyl butylcarbamate (IPBC)]: the growth yield amounted to 52.1 ± 0.64% (40 h) and 82.64 ± 0.42% (72 h).

Take `CC(C)c1nc(CN(C)C(=O)N[C@H](C(=O)N[C@@H](Cc2ccccc2)C[C@H](O)[C@H](Cc2ccccc2)NC(=O)OCc2cncs2)C(C)C)cs1` [Ritonavir] + CCCCNC(=O)OCC#CI [3-iodo-2-propynyl butylcarbamate (IPBC)]: the growth yield was 119 ± 1.6% (40 h) and 119 ± 1.5% (72 h).

Consider `O=C(O)CCC(=O)c1ccc(-c2ccccc2)cc1` [Fenbufen] + CCCCNC(=O)OCC#CI [3-iodo-2-propynyl butylcarbamate (IPBC)], for which the growth yield runs as follows: (40 h) 71.5 ± 2.9%; (72 h) 92.2 ± 1.8%.

Regarding `CCC[C@@H]1C[C@@H](C(=O)N[C@@H]([C@H]2O[C@H](SC)[C@H](O)[C@@H](O)[C@H]2O)[C@@H](C)O)N(C)C1` [Lincomycin hydrochloride] + CCCCNC(=O)OCC#CI [3-iodo-2-propynyl butylcarbamate (IPBC)], the growth yield runs as follows: (40 h) 85.8 ± 3.5%; (72 h) 94.6 ± 2.3%.

Regarding `COCC1=C(C(=O)OC(C)OC(=O)OC(C)C)N2C(=O)[C@@H](NC(=O)/C(=N\OC)c3csc(N)n3)[C@H]2SC1` (stereo partly specified) [Cefpodoxime proxetil] + CCCCNC(=O)OCC#CI [3-iodo-2-propynyl butylcarbamate (IPBC)], the growth yield turned out to be 121 ± 3.5% (40 h) and 113.6 ± 0.94% (72 h).

For `Nc1cc(N2CCCCC2)nc(N)[n+]1[O-]` [Minoxidil] + CCCCNC(=O)OCC#CI [3-iodo-2-propynyl butylcarbamate (IPBC)], the growth yield reads like this: (40 h) 90.1 ± 2.1%; (72 h) 93.5 ± 1.7%.

As to `C[C@]12CC[C@H](O)C[C@H]1CC[C@@H]1[C@@H]2C[C@@H](O)[C@]2(C)[C@@H](C3=CC(=O)OC3)CC[C@]12O` [Digoxigenin] + CCCCNC(=O)OCC#CI [3-iodo-2-propynyl butylcarbamate (IPBC)], the growth yield by setting is: (40 h) 86.6 ± 2.7%; (72 h) 90.72 ± 0.32%.

As to `COC(=O)[C@@H]1[C@H]2C[C@H]3c4[nH]c5ccccc5c4CCN3C[C@@H]2CC[C@@H]1O` [Yohimbine hydrochloride] + CCCCNC(=O)OCC#CI [3-iodo-2-propynyl butylcarbamate (IPBC)], the growth yield by setting is: (40 h) 82.4 ± 1.1%; (72 h) 89.25 ± 0.73%.

For `Nc1nc2[nH]cc(CCc3ccc(C(=O)N[C@@H](CCC(=O)O)C(=O)O)cc3)c2c(=O)[nH]1` [Pemetrexed disodium] + CCCCNC(=O)OCC#CI [3-iodo-2-propynyl butylcarbamate (IPBC)], the growth yield (40 h) worked out at 94.8 ± 7.2% and the growth yield (72 h) came out at 94 ± 4%.

For `CC(CN1c2ccccc2Sc2ccccc21)N(C)C` (stereo unspecified) [Promethazine hydrochloride] + CCCCNC(=O)OCC#CI [3-iodo-2-propynyl butylcarbamate (IPBC)], the growth yield came out at 78.2 ± 1.9% (40 h) and 94.3 ± 4.1% (72 h).

Take `CCN(CC)C(C)CN1c2ccccc2Sc2ccccc21` (stereo unspecified) [Ethopropazine hydrochloride] + CCCCNC(=O)OCC#CI [3-iodo-2-propynyl butylcarbamate (IPBC)]: the growth yield was 72.4 ± 3.8% (40 h) and 89.2 ± 1.6% (72 h).

For `CCSc1ccc2c(c1)N(CCCN1CCN(C)CC1)c1ccccc1S2` [Thiethylperazine dimalate] + CCCCNC(=O)OCC#CI [3-iodo-2-propynyl butylcarbamate (IPBC)], the growth yield (40 h) was found to be 4.45 ± 0.32% and the growth yield (72 h) was found to be 3.25 ± 0.1%.

`C[C@]12C=CC(=O)C=C1CC[C@H]1[C@@H]3C[C@@H](O)[C@](O)(C(=O)CO)[C@@]3(C)C[C@H](O)[C@@]12F` [Triamcinolone] + CCCCNC(=O)OCC#CI [3-iodo-2-propynyl butylcarbamate (IPBC)]: the growth yield is, setting by setting: (40 h) 98.3 ± 3%; (72 h) 97.5 ± 1.9%.

With `COc1ccc(-c2cc(=S)ss2)cc1` [Anethole-trithione] + CCCCNC(=O)OCC#CI [3-iodo-2-propynyl butylcarbamate (IPBC)], the growth yield by setting is: (40 h) 77 ± 1.8%; (72 h) 74.9%.

Take `CN1C[C@H](CNC(=O)OCc2ccccc2)C[C@@H]2c3cccc4c3c(cn4C)C[C@H]21` [Metergoline] + CCCCNC(=O)OCC#CI [3-iodo-2-propynyl butylcarbamate (IPBC)]: the growth yield (40 h) came to 45.4 ± 15% and the growth yield (72 h) stood at 112 ± 9.5%.

As to `CN1C[C@H](C(=O)N[C@]2(C)O[C@@]3(O)[C@@H]4CCCN4C(=O)[C@H](Cc4ccccc4)N3C2=O)C[C@@H]2c3cccc4[nH]cc(c34)C[C@H]21` [Dihydroergotamine tartrate] + CCCCNC(=O)OCC#CI [3-iodo-2-propynyl butylcarbamate (IPBC)], the growth yield runs as follows: (40 h) 105 ± 5.2%; (72 h) 107 ± 2.3%.

Consider `CO[C@]12C[C@@H](COC(=O)c3cncc(Br)c3)CN(C)[C@@H]1Cc1cn(C)c3cccc2c13` [Nicergoline] + CCCCNC(=O)OCC#CI [3-iodo-2-propynyl butylcarbamate (IPBC)], for which the growth yield by setting is: (40 h) 74.2 ± 8.4%; (72 h) 93 ± 5.3%.
